PubChem BioAssay AID1508602 (The Scripps Research Institute Molecular Screening Center, 2020)
Among all 650,000 compounds or so, about 6,800 (1%) were called active. Shown is part of a subset that was picked to be rich in actives. A number with no mark means an inactive call. Rule as the data show it: active = activation above about 4.9%; inactive = the rest.

Each compound was assayed against G-protein coupled receptor 151 (Homo sapiens) (UniProt Q8TDV0) (assay: activates the human receptor GPR151, primary screen, cell-based, PathHunter beta-arrestin, luminescence (AID 1508602;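 also: 0% = median of compound wells and 100% = cells with positive control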)). Conditions: PathHunter beta-arrestin GPR151 cells, at 11.2 µM, active compounds read high.
Sequence of G-protein coupled receptor 151 (Homo sapiens) (Q8TDV0 whole entry, looked up): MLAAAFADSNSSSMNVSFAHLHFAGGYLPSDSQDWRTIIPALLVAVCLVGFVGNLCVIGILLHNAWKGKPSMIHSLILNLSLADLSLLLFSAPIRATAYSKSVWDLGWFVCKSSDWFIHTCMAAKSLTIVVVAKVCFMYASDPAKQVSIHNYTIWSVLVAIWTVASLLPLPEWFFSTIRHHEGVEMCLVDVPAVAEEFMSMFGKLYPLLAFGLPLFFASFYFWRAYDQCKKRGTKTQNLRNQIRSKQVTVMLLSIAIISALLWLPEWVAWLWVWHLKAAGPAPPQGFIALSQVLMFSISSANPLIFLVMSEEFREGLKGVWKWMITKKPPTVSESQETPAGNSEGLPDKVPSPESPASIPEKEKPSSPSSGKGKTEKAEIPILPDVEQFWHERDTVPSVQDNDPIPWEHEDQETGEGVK
`COc1cccc(C=O)c1OC(=O)c1ccc(Cl)c([N+](=O)[O-])c1` was tested, and the activation was 1.65%. With `CCNc1nc(NC(C)C)nc(OCCOC(C)=O)n1` the activation was 5.11% (active). In the case of `COC(=O)c1oc2ccc(Br)cc2c1NC(C)=O`, the activation is reported as 6.57% (active). `CCOc1ccccc1CNn1c(-c2ccc(OC)cc2)nc2ccccc2c1=O` showed an activation of -1.68%. In the case of `Cc1cccc(C)c1-n1c(=S)sc2c(=O)n(-c3cccc(Cl)c3)c(SCC#N)nc21`, the activation is reported as 7.07% (active). For `Cc1cncc2cccc(N3CCN(C(=O)C(N)c4ccc(Br)cc4)CC3)c12` (stereo not given), the activation was 1.97%. `CCOC(=O)C1=C(N)OC2=C(C(=O)CC(C)(C)C2)C1c1cc(OC)ccc1F` (stereo not given) showed an activation of -1.02%. For `c1ccc(-n2nnnc2NC2CCCCCC2)cc1`, the activation was -0.96%. For `Cc1ccc(S(=O)(=O)Cn2nnnc2CN2CCN(c3cccc(Cl)c3)CC2)cc1`, the activation was -0.91%. `Cc1ccc(N2C(=O)CC(N3CCC(Cc4ccccc4)CC3)C2=O)cc1Cl` (stereo not given) showed an activation of -0.328%. In the case of `CCOC(C(=O)c1ccccc1)c1ccccc1` (stereo not given), the activation is reported as -0.174%. `O=C(O)c1ccc(Br)c(N2C(=O)c3cc(Cl)c(Cl)cc3C2=O)c1` gave an activation of 0.176%. `O=C(COc1ccc(Cl)cc1Cl)NCc1nc(-c2ccccc2)no1` showed an activation of -1.12%. For `COc1ccccc1CNC(=O)C1CCN(Cc2nc(-c3ccccc3C)oc2C)CC1`, the activation was -0.157%. With `CCCCCC(=O)N/N=C(/C)c1ccc(O)cc1O` the activation was 7.91% (active). `CC(NC(=O)Cc1ccc(-c2ccccc2)cc1)c1nc(-c2cccnc2)n[nH]1` (stereo not given) showed an activation of -0.113%. `COCCN(C)Cc1ccc(OCC(O)CN(C)Cc2ccccc2)cc1` (stereo not given) gave an activation of 2.19%. `O=C(CN(CC1CCCO1)C(=O)CNS(=O)(=O)c1ccccc1)NC1CCCCC1` (stereo not given) showed an activation of 0.636%. Work on `Cc1ncc(CO)c(/C=N/NC(=O)c2cc3c(s2)CCC(C)C3)c1O` (stereo not given) yielded an activation of -0.38%. `Cc1ccc(S(=O)(=O)NCc2csc(-c3ccccc3)n2)cc1` was tested, and the activation was 4.76%. For `CCCOc1ccc([N+](=O)[O-])cc1C=C1C(=O)NC(=O)NC1=O`, the activation was 5.32% (active). `COc1cc(C=O)ccc1OCCOc1ccc(C=O)cc1OC` gave an activation of -1.4%. `COc1ccc(N2CCN(c3nc(Nc4ccc(C)c(Cl)c4)nc(N4CCCC4)n3)CC2)cc1` gave an activation of -0.777%. `CC(C)NCCOCCOc1ccc(I)cc1` showed an activation of 0.568%. `COc1ccc(N2C(=O)CSC2c2ccccc2F)cc1Cl` (stereo not given) showed an activation of -0.327%. Compound `CCSc1nnc(CC(N)=O)c2ccccc12` has an activation of -0.522%. `O=C(COc1ccc(S(=O)(=O)Nc2ccc(F)cc2)cc1)NC1CCCC1` was tested, and the activation was 1.64%. In the case of `O=C(c1ccc(Cl)cc1)N1N=C(c2ccccc2)CC1c1ccc(Cl)cc1` (stereo not given), the activation is reported as 0.747%. For `CC(C)c1ccc(NC(=O)/C=C/c2ccccc2Cl)cc1`, the activation was 1.13%. Work on `CC(C)N(CCNc1cc(N2CCOCC2)ncn1)C(C)C` yielded an activation of -0.393%. With `CCOc1ccc(NC(=O)COc2cccc(C)c2C)cc1` the activation was 5.81% (active). `COCCn1c(=NC(=O)c2c(C)cnn2C)sc2cc(Cl)ccc21` gave an activation of -0.961%. In the case of `O=C(CC1C(=O)NCCN1Cc1ccc2ccccc2c1)NCCCn1cccn1` (stereo not given), the activation is reported as 5.94% (active). `O=C(COc1ccc(CO)cc1)Nc1ccc(Cl)c(Cl)c1` was tested, and the activation was 8.11% (active). `CCC(/C=C1\Sc2ccc(-c3ccccc3)cc2N1CC)=C\c1sc2ccc3ccccc3c2[n+]1CC` showed an activation of -0.19%. For `CC1CCCC(NC(=O)C2N(CCN3CCCCC3)C(=O)C3C(C(=O)Nc4cc(Cl)cc(Cl)c4)C4C=CC32O4)C1C` (stereo not given), the activation was -0.312%. `CC(C)(C)OC(=O)N1CCC[C@H](Cn2cc(C(=O)O)nn2)C1` was tested, and the activation was 6.74% (active). `COc1ccccc1Nc1nc(-c2ccc(Br)cc2)cs1` showed an activation of -0.402%. In the case of `CCOc1ccccc1OCCCNCc1ccccc1`, the activation is reported as 0.0114%. For `C=CCSC1=C(C#N)C(c2ccc(Cl)cc2Cl)CC(=O)N1` (stereo not given), the activation was 5.51% (active). Compound `O=C(c1ccc(N2CCC(NCc3cccc(F)c3F)CC2)cc1)N1CCCC(CO)C1` (stereo not given) has an activation of 0.257%. Work on `O=C(Cc1ccccc1)N1CCCc2ccccc21` yielded an activation of 0.472%. With `CCOC(=O)c1c(C)oc2c(Br)cc3oc(=O)c(C(=O)CC)cc3c12` the activation was -0.749%. In the case of `CCOC(=O)c1cccc(NC(=O)/C=C/c2ccc(Cl)cc2)c1`, the activation is reported as -0.517%. With `COc1ccc(C(=O)NNC(=O)c2ccccc2[N+](=O)[O-])cc1OC` the activation was -0.216%. `N#Cc1ccc(C(=O)OCC(=O)Nc2ccc3[nH]c(=O)[nH]c3c2)cc1` showed an activation of 0.615%. Work on `NC1=NC(=O)/C(=C/c2ccccc2C(F)(F)F)S1` yielded an activation of -0.392%. For `COc1cc(C2C(C(=O)Nc3ccccn3)=C(C)NC3=C2C(=O)CCC3)cc(OC)c1OC` (stereo not given), the activation was 0.722%. `CC(NS(=O)(=O)c1ccc([N+](=O)[O-])cc1)C(=O)N/N=C/c1ccc(O)cc1` (stereo not given) was tested, and the activation was 0.173%. In the case of `OCC1(Cc2ccccc2C(F)(F)F)CCN(Cc2ccncc2)CC1`, the activation is reported as -0.707%. For `O=C(COc1ccc([N+](=O)[O-])cc1)Nc1cccc(Br)c1`, the activation was 0.574%. In the case of `CC1CCCC(NCc2c(C(=O)O)n(Cc3ccc(F)cc3)c3ccccc23)C1C` (stereo not given), the activation is reported as 0.786%. In the case of `COc1nc(Nc2ccccc2)nc(-c2c(C)noc2C)n1`, the activation is reported as 5.15% (active). `O=C(NCc1nc2ccccc2[nH]1)c1ccc2nc(-c3ccccc3)sc2c1` was tested, and the activation was -1.41%. In the case of `Cc1ccccc1NC(=O)CCS(=O)(=O)c1ccc2c(c1)OCC(=O)N2`, the activation is reported as -0.0759%. `Cc1cc(C)c(S(=O)(=O)Nc2cccc(N3CCCS3(=O)=O)c2)c(C)c1` was tested, and the activation was 0.72%. `CCN1/C(=C/c2ccc3cc(C)ccc3[n+]2CC)Sc2ccc(-c3ccccc3)cc21` was tested, and the activation was 18.5% (active). For `CCOC(=O)c1cc2c(=O)n3ccccc3nc2n(Cc2ccco2)c1=NC(=O)c1ccc(Cl)cc1`, the activation was -0.357%. `CCOc1ccc(CN2CCN(Cc3ccc4cc(F)ccc4n3)CC2CCO)cc1` (stereo not given) was tested, and the activation was -0.448%. `CCc1nc2ccccc2c2nn(CC(=O)NCCc3ccc(OC)c(OC)c3)c(=O)n12` was tested, and the activation was 0.488%. With `CCc1cccc(OCC(=O)Nc2ccc3c(c2)OCCO3)c1` the activation was -1.18%. `COc1nc(Nc2ccccc2)nc(-c2csc3ccccc23)n1` was tested, and the activation was -0.667%. In the case of `CCOC(=O)C1=C(c2ccccc2)S/C(=C2/C(=S)C(C)(C)N(C(C)=O)c3cc(C)c(C)cc32)S1`, the activation is reported as 1.9%. `Cc1ccc2nc(SCc3ccccc3)nc(=O)n2c1` gave an activation of 1.52%. With `COc1ccc(/C=C2\C(=O)NC(=O)N(c3ccc([N+](=O)[O-])cc3)C2=O)cc1OC` the activation was -0.83%. In the case of `CC[n+]1cc(C)ccc1/C=C/c1ccc(N(C)C)cc1`, the activation is reported as 5.25% (active). In the case of `N#Cc1ccccc1CSc1nc2ccccc2o1`, the activation is reported as -1.07%. `Cc1ccc(S(=O)(=O)N(C)C)cc1NC(=S)NCCc1ccc(O)c(O)c1` gave an activation of -0.323%. With `c1ccc2c(c1)CCC2Nc1nncc(-c2ccc3c(c2)OCO3)n1` (stereo not given) the activation was 0.54%. With `O=C(NNC(=O)C1CCCN(S(=O)(=O)c2cccc(Cl)c2)C1)C1CC1` (stereo not given) the activation was 0.674%. `C/C(=N/NC(=O)c1ccccc1)c1ccc(F)cc1` showed an activation of -1.24%. `COC(=O)[C@@H]1CC[C@H](C)[C@@H](c2ccc(C)cc2)N1C(=O)c1ccc(/C=N/O[C@H](C)c2cn([C@@H]3COC[C@H]3O)nn2)cc1` was tested, and the activation was 7.09% (active). Work on `Cc1ccccc1C(=O)NNC(=O)c1ccc(NC(=O)C(C)C)cc1` yielded an activation of 1.54%. For `Cc1ccc(CNC(=O)CSc2nc3ccccc3c(=O)n2CC2CCC(C(=O)NCc3ccco3)CC2)cc1` (stereo not given), the activation was -0.182%. In the case of `CCCN1C(=O)c2ccc(C(=O)Nc3ccc(C(C)=O)cc3)cc2C1=O`, the activation is reported as 6.33% (active). In the case of `CCc1ccc(-n2c(C)c(C)n3c4c(=O)n(CC)c(=O)n(C)c4nc23)cc1`, the activation is reported as 5.92% (active). Work on `FC(F)(F)c1cccc(CNc2nc(Nc3ccc(N4CCOCC4)cc3)nc3c2ncn3-c2ccsc2)c1` yielded an activation of 0.773%. With `COc1ccc(N2C(=O)C(Cl)=C(Nc3ccc(C)cc3)C2=O)cc1` the activation was 5.51% (active). `CCOC(=O)c1[nH]c2ccc(OC)cc2c1NC(=S)N1CCN(c2ncccn2)CC1` showed an activation of 2.39%. `O=C1c2cccnc2C(=O)N1Cc1ccc(S(=O)(=O)NCc2ccccc2Cl)cc1` showed an activation of -0.655%. `O=C(c1cn[nH]c1-c1ccc([N+](=O)[O-])cc1)N1CCOCC1` was tested, and the activation was -0.121%. Work on `O=C(NC1CC1)c1ccc(-c2nc(NCCN3CCOCC3)c3[nH]cnc3n2)cc1` yielded an activation of 2.27%. In the case of `Cc1ccccc1-c1cccc(CN2CCC(=O)N(C)CC2)c1`, the activation is reported as 0.112%. With `CC(=O)OCc1cn(-c2nonc2N)nn1` the activation was 2.37%. In the case of `O=C(NCc1ccsc1)c1ccc(-n2cccc2)cc1`, the activation is reported as 6.14% (active). `CCOc1cc2c(cc1OCC)C(c1ccc(OC)c(C)c1)NCC2` (stereo not given) gave an activation of 0.975%. In the case of `Cc1ccccc1CC1(CO)CCCN(C(=O)CN(C)Cc2ccncc2)C1` (stereo not given), the activation is reported as 0.125%. `CCCN1C(=O)C(NS(=O)(=O)c2ccc(N)cc2)(C(F)(F)F)C(C(=O)OC)=C1C` (stereo not given) was tested, and the activation was 6.6% (active). For `COC(=O)c1cc(NC(=O)C2C3C=CC(C3)C2C(=O)O)cc(C(=O)OC)c1` (stereo not given), the activation was -0.454%. Work on `O=C(CSc1nnc(Cc2ccccc2)o1)c1ccc([N+](=O)[O-])cc1` yielded an activation of -0.861%.
